“And” between values parts separate entries of the source, which are not always exact repeats. Identical values can stand only once. About 2,000 (36%) of roughly 5,500 compounds were called active. Inconclusive results (about 18%) are left out. Rule as the data show it: active = normalized growth mostly below about 0.91 (no sharp cut-off); inconclusive = no clear call, values can overlap the other calls; inactive = mostly above about 0.92. The list shows a part of the results.
Assay: chemical genetic growth profiling, strain panel (AID 1159580);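 also: tested at 20 µM; growth read once vehicle control cultures reached saturation at 30 °C; 1 = growth at the plate median or of vehicle wells; lower values mean less growth of the strain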
Details: growth OD

Measured: normalized growth

OCCN1CCN(CCCN2c3ccccc3Sc3ccc(Cl)cc32)CC1
inactive: S. cerevisiae deletion strains, locus YJR075W, strain HOC1, stronger effect = lower value 1 | S. cerevisiae deletion strains, locus YKL009W, strain mrt4, stronger effect = lower value 0.982 | S. cerevisiae deletion strains, locus YKL068W, stronger effect = lower value 0.999 | S. cerevisiae deletion strains, locus YKL085W, strain MDH1 (second series), stronger effect = lower value 1 | S. cerevisiae deletion strains, locus YKL085W, strain MDH1, stronger effect = lower value 1 | S. cerevisiae deletion strains, locus YKL160W, strain elf1, stronger effect = lower value 0.996 | S. cerevisiae deletion strains, locus YKL190W, strain CNB1, stronger effect = lower value 1.01 | S. cerevisiae deletion strains, locus YKR001C, strain vps1, stronger effect = lower value 1.03 | S. cerevisiae deletion strains, locus YKR026C, strain gcn3, stronger effect = lower value 1 | S. cerevisiae deletion strains, locus YKR091W, strain srl3, stronger effect = lower value 1 | S. cerevisiae deletion strains, locus YLL001W, strain dnm1, stronger effect = lower value 1.01 | S. cerevisiae deletion strains, locus YLL026W, stronger effect = lower value 0.999 | S. cerevisiae deletion strains, locus YLL041C, strain sdh2, stronger effect = lower value 1 | S. cerevisiae deletion strains, locus YLR027C, strain aat2, stronger effect = lower value 1 | S. cerevisiae deletion strains, locus YLR039C, strain RIC1, stronger effect = lower value 1.24 | S. cerevisiae deletion strains, locus YLR058C, strain SHM2, stronger effect = lower value 1.01 | S. cerevisiae deletion strains, locus YLR102C, strain apc9, stronger effect = lower value 0.991 | S. cerevisiae deletion strains, locus YLR113W, strain HOG1, stronger effect = lower value 0.98 | S. cerevisiae deletion strains, locus YLR221C, strain rsa3, stronger effect = lower value 1 | S. cerevisiae deletion strains, locus YLR258W, strain gsy2, stronger effect = lower value 1 | S. cerevisiae deletion strains, locus YLR262C, strain YPT6 (second series), stronger effect = lower value 1.06 | S. cerevisiae deletion strains, locus YLR262C, strain YPT6, stronger effect = lower value 1.32 | S. cerevisiae deletion strains, locus YLR268W, strain sec22, stronger effect = lower value 0.935 | S. cerevisiae deletion strains, locus YLR320W, strain mms22, stronger effect = lower value 0.964 | S. cerevisiae deletion strains, locus YLR330W, strain CHS5, stronger effect = lower value 1.01 | S. cerevisiae deletion strains, locus YLR342W, strain FKS1 (second series), stronger effect = lower value 0.958 | S. cerevisiae deletion strains, locus YLR342W, strain FKS1, stronger effect = lower value 0.994 | S. cerevisiae deletion strains, locus YLR357W, strain rsc2, stronger effect = lower value 0.983 | S. cerevisiae deletion strains, locus YLR370C, strain arc18, stronger effect = lower value 1 | S. cerevisiae deletion strains, locus YLR371W, strain rom2, stronger effect = lower value 0.992 | S. cerevisiae deletion strains, locus YLR384C, strain iki3, stronger effect = lower value 1 | S. cerevisiae deletion strains, locus YLR418C, strain cdc73, stronger effect = lower value 0.894 | S. cerevisiae deletion strains, locus YML016C, strain PPZ1, stronger effect = lower value 1.02 | S. cerevisiae deletion strains, locus YML032C, strain rad52, stronger effect = lower value 0.961 | S. cerevisiae deletion strains, locus YML120C, strain ndi1, stronger effect = lower value 1 | S. cerevisiae deletion strains, locus YML124C, strain tub3, stronger effect = lower value 0.991 | S. cerevisiae deletion strains, locus YMR058W, strain fet3, stronger effect = lower value 0.995 | S. cerevisiae deletion strains, locus YMR078C, strain ctf18, stronger effect = lower value 0.986 | S. cerevisiae deletion strains, locus YMR125W, strain sto1, stronger effect = lower value 1.01 | S. cerevisiae deletion strains, locus YMR129W, stronger effect = lower value 1 | S. cerevisiae deletion strains, locus YMR205C, strain PFK2, stronger effect = lower value 0.977 | S. cerevisiae deletion strains, locus YMR223W, strain ubp8, stronger effect = lower value 0.984 | S. cerevisiae deletion strains, locus YMR231W, strain pep5, stronger effect = lower value 1 | S. cerevisiae deletion strains, locus YMR263W, strain SAP30, stronger effect = lower value 1 | S. cerevisiae deletion strains, locus YMR307W, strain GAS1, stronger effect = lower value 1.1 | S. cerevisiae deletion strains, locus YNL067W, strain RPL9B, stronger effect = lower value 0.989 | S. cerevisiae deletion strains, locus YNL071W, strain lat1, stronger effect = lower value 1.01 | S. cerevisiae deletion strains, locus YNL128W, strain TEP1, stronger effect = lower value 1 | S. cerevisiae deletion strains, locus YNL153C, strain GIM3, stronger effect = lower value 0.983 and 0.891 | S. cerevisiae deletion strains, locus YNL175C, strain NOP13, stronger effect = lower value 1.03 | S. cerevisiae deletion strains, locus YNL183C, strain NPR1, stronger effect = lower value 0.947 | S. cerevisiae deletion strains, locus YNL197C, strain WHI3, stronger effect = lower value 1.02 | S. cerevisiae deletion strains, locus YNL209W, strain ssb2, stronger effect = lower value 0.997 | S. cerevisiae deletion strains, locus YNL224C, strain SQS1, stronger effect = lower value 1.02 | S. cerevisiae deletion strains, locus YNL233W, strain BNI4, stronger effect = lower value 0.986 | S. cerevisiae deletion strains, locus YNL248C, strain rpa49, stronger effect = lower value 0.998 | S. cerevisiae deletion strains, locus YNL250W, strain rad50, stronger effect = lower value 0.985 | S. cerevisiae deletion strains, locus YNL271C, strain bni1, stronger effect = lower value 0.996 | S. cerevisiae deletion strains, locus YNL298W, strain CLA4, stronger effect = lower value 0.976 | S. cerevisiae deletion strains, locus YNL307C, strain MCK1, stronger effect = lower value 0.973 | S. cerevisiae deletion strains, locus YNL322C, strain KRE1 (second series), stronger effect = lower value 1 | S. cerevisiae deletion strains, locus YNL322C, strain KRE1, stronger effect = lower value 1.01 | S. cerevisiae deletion strains, locus YNR049C, strain mso1, stronger effect = lower value 1.01 | S. cerevisiae deletion strains, locus YNR052C, strain pop2, stronger effect = lower value 1 | S. cerevisiae deletion strains, locus YOL006C, strain TOP1, stronger effect = lower value 1.01 | S. cerevisiae deletion strains, locus YOL012C, strain htz1 0.889 | S. cerevisiae deletion strains, locus YOL147C, strain pex11, stronger effect = lower value 0.992 | S. cerevisiae deletion strains, locus YOR001W, strain rrp6, stronger effect = lower value 0.976 | S. cerevisiae deletion strains, locus YOR061W, strain CKA2, stronger effect = lower value 1.02 | S. cerevisiae deletion strains, locus YOR069W, strain VPS5, stronger effect = lower value 1.01 | S. cerevisiae deletion strains, locus YOR070C, strain gyp1, stronger effect = lower value 0.994 | S. cerevisiae deletion strains, locus YOR080W, strain dia2, stronger effect = lower value 1 | S. cerevisiae deletion strains, locus YOR083W, strain WHI5 (second series), stronger effect = lower value 0.973 | S. cerevisiae deletion strains, locus YOR083W, strain WHI5, stronger effect = lower value 0.991 | S. cerevisiae deletion strains, locus YOR106W, strain vam3, stronger effect = lower value 0.962 | S. cerevisiae deletion strains, locus YOR136W, strain idh2, stronger effect = lower value 0.998 | S. cerevisiae deletion strains, locus YOR144C, strain elg1, stronger effect = lower value 1 | S. cerevisiae deletion strains, locus YOR184W, strain ser1, stronger effect = lower value 0.985 | S. cerevisiae deletion strains, locus YOR231W, strain MKK1, stronger effect = lower value 0.997 | S. cerevisiae deletion strains, locus YOR265W, strain rbl2, stronger effect = lower value 0.998 | S. cerevisiae deletion strains, locus YOR270C, strain vph1, stronger effect = lower value 1.04 | S. cerevisiae deletion strains, locus YOR290C, strain snf2, stronger effect = lower value 0.968 | S. cerevisiae deletion strains, locus YOR316C, strain cot1, stronger effect = lower value 0.994 | S. cerevisiae deletion strains, locus YPL051W, strain arl3, stronger effect = lower value 0.975 | S. cerevisiae deletion strains, locus YPL055C, strain LGE1, stronger effect = lower value 0.99 | S. cerevisiae deletion strains, locus YPL078C, strain atp4, stronger effect = lower value 1 | S. cerevisiae deletion strains, locus YPL106C, strain sse1, stronger effect = lower value 1.03 | S. cerevisiae deletion strains, locus YPL240C, strain hsp82, stronger effect = lower value 0.995 | S. cerevisiae deletion strains, locus YPL241C, strain CIN2, stronger effect = lower value 1.02 | S. cerevisiae deletion strains, locus YPL256C, strain CLN2, stronger effect = lower value 1.01 | S. cerevisiae deletion strains, locus YPR119W, strain clb2, stronger effect = lower value 0.991 | S. cerevisiae deletion strains, locus YPR141C, strain kar3, stronger effect = lower value 0.996 | S. cerevisiae deletion strains, locus YPR163C, strain tif3, stronger effect = lower value 0.987 | S. cerevisiae deletion strains, locus YPR167C, strain met16, stronger effect = lower value 1 | S. cerevisiae deletion strains, strain wtn01, stronger effect = lower value 0.951 | S. cerevisiae strains, strain wild type, stronger effect = lower value 1.01

— PubChem BioAssay AID1159580 (chemical genetic matrix, 2015)
